{"source": "PubChem BioAssay (NCATS)", "note": "Results filed as inconclusive are left out. Entries that show only a call come without a potency. Calls of active or inactive are those of the source. The call rests on the fitted dose curve; in most records, active means well fitted cell-killing curve with a large enough effect; inconclusive means small, poorly fitted or top-dose-only effect, or effect the other way; inactive means flat fitted curve, though single readings scatter. Potency means the concentration at half of the fitted maximal effect.", "data": [{"test_system": "Es-2", "assay": "Primary qHTS to identify gynecologic anti-cancer compounds using libraries of approved drugs and bioactive compounds (AID 1345084); further: nearly all actives have a fitted effect of over 55% in size", "settings": "Gynecologic cancer cell panel viability, ATPlite luminescence, 48 h; series mostly up to 57.5 µM", "method_in_brief": "(§1)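 Cells, 1,000 per well, plated 16 h, then exposed 48 h at 37 C to compounds. Viability by ATPlite luminescence after 15 min at room temperature.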", "values": [{"molecule": "CC(C)NNC(=O)c1ccncc1", "Potency": "inactive"}, {"molecule": "CCN(CC)CCNC(=O)c1cc(S(C)(=O)=O)ccc1OC", "Potency": "inactive"}, {"molecule": "c1cnc(N2CCN(Cc3ccc4c(c3)OCO4)CC2)nc1", "Potency": "inactive"}, {"molecule": "NC1=NCC2c3ccccc3Cc3ccccc3N12", "note": "(stereo unspecified)", "Potency": "inactive"}, {"molecule": "CCCCCN(CCCCC)C(=O)C(CCC(=O)O)NC(=O)c1ccc(Cl)c(Cl)c1", "note": "(stereo unspecified)", "Potency": "inactive"}, {"molecule": "OCCN1CCN(CCCN2c3ccccc3C=Cc3ccccc32)CC1", "Potency": "inactive"}, {"molecule": "CN1C(=O)CC[C@H]1c1cccnc1", "Potency": "inactive"}, {"molecule": "CCC(=O)c1ccc2c(c1)N(CCCN(C)C)c1ccccc1S2", "Potency": "inactive"}, {"molecule": "C[C@]12CC[C@@H]3c4ccc(O)cc4C[C@@H](CCCCCCCCCS(=O)CCCC(F)(F)C(F)(F)F)[C@H]3[C@@H]1CC[C@@H]2O", "note": "(stereo partly specified)", "Potency": "inactive"}, {"molecule": "CCCN1C[C@H](CSC)C[C@@H]2c3cccc4[nH]cc(c34)C[C@H]21", "Potency": "inactive"}, {"molecule": "CC1=NS(=O)(=O)c2cc(Cl)ccc2N1", "Potency": "inactive"}, {"molecule": "O=C(O)CN(CCN(CC(=O)O)CC(=O)O)CCN(CC(=O)O)CC(=O)O", "Potency": "inactive"}, {"molecule": "c1cc(CN2CCCCC2)cc(OCCCNc2nc3ccccc3s2)c1", "Potency": "inactive"}, {"molecule": "C[C@H](CS)C(=O)N1CCC[C@H]1C(=O)O", "Potency": "inactive"}, {"molecule": "CCc1cccc(N(C)C(N)=Nc2cccc3ccccc23)c1", "Potency": "inactive"}, {"molecule": "CCc1c(C)[nH]c2c1C(=O)C(CN1CCOCC1)CC2", "note": "(stereo unspecified)", "Potency": "inactive"}, {"molecule": "CNCCCN1c2ccccc2CCc2ccccc21", "Potency": "inactive"}, {"molecule": "Cc1ccc(/C(=C\\CN2CCCC2)c2ccccn2)cc1", "Potency": "inactive"}, {"molecule": "NC(N)=N/N=C/c1c(Cl)cccc1Cl", "Potency": "inactive"}, {"molecule": "CC[N+](C)(C)c1cccc(O)c1", "Potency": "inactive"}, {"molecule": "Cc1ccc(Cl)c(Nc2ccccc2C(=O)O)c1Cl", "Potency": "inactive"}, {"molecule": "CN1C[C@H](C(=O)N[C@]2(C)O[C@@]3(O)[C@@H]4CCCN4C(=O)[C@H](Cc4ccccc4)N3C2=O)C[C@@H]2c3cccc4[nH]cc(c34)C[C@H]21", "Potency": "inactive"}, {"molecule": "O=C(CCCN1CCC(O)(c2cccc(C(F)(F)F)c2)CC1)c1ccc(F)cc1", "Potency": "inactive"}, {"molecule": "C[n+]1cc2c3c(ccc2c2ccc4cc5c(cc4c21)OCO5)OCO3", "Potency": "8.91 µM (active)"}, {"molecule": "CCCN(CCC)C(=O)C(CCC(=O)O)NC(=O)c1ccccc1", "note": "(stereo unspecified)", "Potency": "inactive"}, {"molecule": "CC1=C(C)C(=O)C(CCCCC#CCCCC#CCO)=C(C)C1=O", "Potency": "inactive"}, {"molecule": "Cc1cc(C)c(/C=C2\\C(=O)Nc3ccccc32)[nH]1", "Potency": "inactive"}, {"molecule": "COC(=O)[C@H]1[C@H]2C[C@@H]3c4[nH]c5cc(OC)ccc5c4CCN3C[C@H]2C[C@@H](OC(=O)c2cc(OC)c(OC)c(OC)c2)[C@@H]1OC", "Potency": "inactive"}, {"molecule": "CCN(CC)CCCN(c1ccccc1)C1Cc2ccccc2C1", "Potency": "inactive"}, {"molecule": "CCOC(=O)c1cnc2c(cnn2CC)c1NN=C(C)C", "Potency": "inactive"}, {"molecule": "COCC(=O)O[C@]1(CCN(C)CCCc2nc3ccccc3[nH]2)CCc2cc(F)ccc2[C@@H]1C(C)C", "Potency": "inactive"}, {"molecule": "NC(N)=NC(=O)Cc1c(Cl)cccc1Cl", "Potency": "inactive"}, {"molecule": "COc1ccc([C@@H]2Sc3ccccc3N(CCN(C)C)C(=O)[C@@H]2OC(C)=O)cc1", "Potency": "inactive"}, {"molecule": "CC(C)(C)c1ccc(C(=O)CCCN2CCC(OC(c3ccccc3)c3ccccc3)CC2)cc1", "Potency": "inactive"}, {"molecule": "CN(C)CC[C@@H](c1ccc(Br)cc1)c1ccccn1", "Potency": "inactive"}, {"molecule": "CC(N=C(NC#N)Nc1ccncc1)C(C)(C)C", "note": "(stereo unspecified)", "Potency": "inactive"}]}, {"test_system": "HeLa", "assay": "Primary qHTS to identify gynecologic anti-cancer compounds using libraries of approved drugs and bioactive compounds (AID 1345084)", "settings": "Gynecologic cancer cell panel viability, ATPlite luminescence, 48 h; series mostly up to 57.5 µM", "method_in_brief": "as §1", "values": [{"molecule": "CCN(CC)CCNC(=O)c1cc(S(C)(=O)=O)ccc1OC", "Potency": "inactive"}, {"molecule": "NC1=NCC2c3ccccc3Cc3ccccc3N12", "note": "(stereo unspecified)", "Potency": "inactive"}, {"molecule": "OCCN1CCN(CCCN2c3ccccc3C=Cc3ccccc32)CC1", "Potency": "inactive"}, {"molecule": "CCC(=O)c1ccc2c(c1)N(CCCN(C)C)c1ccccc1S2", "Potency": "inactive"}, {"molecule": "CC1=NS(=O)(=O)c2cc(Cl)ccc2N1", "Potency": "inactive"}, {"molecule": "c1cc(CN2CCCCC2)cc(OCCCNc2nc3ccccc3s2)c1", "Potency": "inactive"}, {"molecule": "C[C@H](CS)C(=O)N1CCC[C@H]1C(=O)O", "Potency": "inactive"}, {"molecule": "CCc1cccc(N(C)C(N)=Nc2cccc3ccccc23)c1", "Potency": "inactive"}, {"molecule": "CNCCCN1c2ccccc2CCc2ccccc21", "Potency": "inactive"}, {"molecule": "NC(N)=N/N=C/c1c(Cl)cccc1Cl", "Potency": "inactive"}, {"molecule": "O=C(CCCN1CCC(O)(c2cccc(C(F)(F)F)c2)CC1)c1ccc(F)cc1", "Potency": "inactive"}, {"molecule": "C[n+]1cc2c3c(ccc2c2ccc4cc5c(cc4c21)OCO5)OCO3", "Potency": "8.91 µM (active)"}, {"molecule": "CC1=C(C)C(=O)C(CCCCC#CCCCC#CCO)=C(C)C1=O", "Potency": "inactive"}, {"molecule": "CCN(CC)CCCN(c1ccccc1)C1Cc2ccccc2C1", "Potency": "inactive"}, {"molecule": "COCC(=O)O[C@]1(CCN(C)CCCc2nc3ccccc3[nH]2)CCc2cc(F)ccc2[C@@H]1C(C)C", "Potency": "inactive"}, {"molecule": "NC(N)=NC(=O)Cc1c(Cl)cccc1Cl", "Potency": "inactive"}, {"molecule": "CC(C)(C)c1ccc(C(=O)CCCN2CCC(OC(c3ccccc3)c3ccccc3)CC2)cc1", "Potency": "inactive"}, {"molecule": "CN(C)CC[C@@H](c1ccc(Br)cc1)c1ccccn1", "Potency": "inactive"}, {"molecule": "CC(N=C(NC#N)Nc1ccncc1)C(C)(C)C", "note": "(stereo unspecified)", "Potency": "inactive"}]}, {"test_system": "Hek293T", "assay": "Primary qHTS to identify gynecologic anti-cancer compounds using libraries of approved drugs and bioactive compounds (AID 1345084)", "settings": "Gynecologic cancer cell panel viability, ATPlite luminescence, 48 h, control line for the selectivity index; series mostly up to 57.5 µM", "method_in_brief": "as §1", "values": [{"molecule": "CC(C)NNC(=O)c1ccncc1", "Potency": "inactive"}, {"molecule": "c1cnc(N2CCN(Cc3ccc4c(c3)OCO4)CC2)nc1", "Potency": "inactive"}, {"molecule": "NC1=NCC2c3ccccc3Cc3ccccc3N12", "note": "(stereo unspecified)", "Potency": "inactive"}, {"molecule": "CCCCCN(CCCCC)C(=O)C(CCC(=O)O)NC(=O)c1ccc(Cl)c(Cl)c1", "note": "(stereo unspecified)", "Potency": "inactive"}, {"molecule": "OCCN1CCN(CCCN2c3ccccc3C=Cc3ccccc32)CC1", "Potency": "inactive"}, {"molecule": "CN1C(=O)CC[C@H]1c1cccnc1", "Potency": "inactive"}, {"molecule": "CCC(=O)c1ccc2c(c1)N(CCCN(C)C)c1ccccc1S2", "Potency": "inactive"}, {"molecule": "C[C@]12CC[C@@H]3c4ccc(O)cc4C[C@@H](CCCCCCCCCS(=O)CCCC(F)(F)C(F)(F)F)[C@H]3[C@@H]1CC[C@@H]2O", "note": "(stereo partly specified)", "Potency": "inactive"}, {"molecule": "CCCN1C[C@H](CSC)C[C@@H]2c3cccc4[nH]cc(c34)C[C@H]21", "Potency": "inactive"}, {"molecule": "CC1=NS(=O)(=O)c2cc(Cl)ccc2N1", "Potency": "inactive"}, {"molecule": "O=C(O)CN(CCN(CC(=O)O)CC(=O)O)CCN(CC(=O)O)CC(=O)O", "Potency": "inactive"}, {"molecule": "C[C@H](CS)C(=O)N1CCC[C@H]1C(=O)O", "Potency": "inactive"}, {"molecule": "CCc1cccc(N(C)C(N)=Nc2cccc3ccccc23)c1", "Potency": "inactive"}, {"molecule": "CCc1c(C)[nH]c2c1C(=O)C(CN1CCOCC1)CC2", "note": "(stereo unspecified)", "Potency": "inactive"}, {"molecule": "CNCCCN1c2ccccc2CCc2ccccc21", "Potency": "inactive"}, {"molecule": "Cc1ccc(/C(=C\\CN2CCCC2)c2ccccn2)cc1", "Potency": "inactive"}, {"molecule": "NC(N)=N/N=C/c1c(Cl)cccc1Cl", "Potency": "inactive"}, {"molecule": "CC[N+](C)(C)c1cccc(O)c1", "Potency": "inactive"}, {"molecule": "Cc1ccc(Cl)c(Nc2ccccc2C(=O)O)c1Cl", "Potency": "inactive"}, {"molecule": "CN1C[C@H](C(=O)N[C@]2(C)O[C@@]3(O)[C@@H]4CCCN4C(=O)[C@H](Cc4ccccc4)N3C2=O)C[C@@H]2c3cccc4[nH]cc(c34)C[C@H]21", "Potency": "inactive"}, {"molecule": "O=C(CCCN1CCC(O)(c2cccc(C(F)(F)F)c2)CC1)c1ccc(F)cc1", "Potency": "inactive"}, {"molecule": "C[n+]1cc2c3c(ccc2c2ccc4cc5c(cc4c21)OCO5)OCO3", "Potency": "8.91 µM (active)"}, {"molecule": "CCCN(CCC)C(=O)C(CCC(=O)O)NC(=O)c1ccccc1", "note": "(stereo unspecified)", "Potency": "inactive"}, {"molecule": "Cc1cc(C)c(/C=C2\\C(=O)Nc3ccccc32)[nH]1", "Potency": "inactive"}, {"molecule": "COC(=O)[C@H]1[C@H]2C[C@@H]3c4[nH]c5cc(OC)ccc5c4CCN3C[C@H]2C[C@@H](OC(=O)c2cc(OC)c(OC)c(OC)c2)[C@@H]1OC", "Potency": "inactive"}, {"molecule": "CCOC(=O)c1cnc2c(cnn2CC)c1NN=C(C)C", "Potency": "inactive"}, {"molecule": "COCC(=O)O[C@]1(CCN(C)CCCc2nc3ccccc3[nH]2)CCc2cc(F)ccc2[C@@H]1C(C)C", "Potency": "inactive"}, {"molecule": "NC(N)=NC(=O)Cc1c(Cl)cccc1Cl", "Potency": "inactive"}, {"molecule": "COc1ccc([C@@H]2Sc3ccccc3N(CCN(C)C)C(=O)[C@@H]2OC(C)=O)cc1", "Potency": "inactive"}, {"molecule": "CN(C)CC[C@@H](c1ccc(Br)cc1)c1ccccn1", "Potency": "inactive"}, {"molecule": "CC(N=C(NC#N)Nc1ccncc1)C(C)(C)C", "note": "(stereo unspecified)", "Potency": "inactive"}]}]}
